Compounds without any hit were thinned out: in the full panel of roughly 83,000, 20% have a hit.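 Activity criterion: percent growth below 10, measured after cells in 96-well plates were exposed to a single compound concentration for 48 hours.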 Active and inactive are the calls of the source.
Key:
Assay in all cases: NCI-60 one-dose screen, 48 h (100 = growth as untreated, 0 = no growth, -100 = all killed)
Details in all cases: 10 µM
NCI-H23 lung = tested on: NCI-H23 lung
NCI-H226 lung = tested on: NCI-H226 lung
NCI-H322M lung = tested on: NCI-H322M lung
HOP-62 NSCLC = tested on: HOP-62 NSCLC
NCI-H460 lung = tested on: NCI-H460 lung
HOP-92 NSCLC = tested on: HOP-92 NSCLC
NCI-H522 lung = tested on: NCI-H522 lung
A549/ATCC NSCLC = tested on: A549/ATCC NSCLC
786-0 renal = tested on: 786-0 renal
COLO 205 colon = tested on: COLO 205 colon

Measured: growth

O=C(NO)c1ccc(CNC(=O)[C@H]2Cc3c([nH]c4ccccc34)[C@H](c3ccccc3)N2)cc1
active: HOP-92 NSCLC -2.26% | NCI-H522 lung -8.88% | COLO 205 colon -55.5%
inactive: NCI-H23 lung 34% | NCI-H226 lung 64.2% | NCI-H322M lung 43.2% | HOP-62 NSCLC 18.7% | NCI-H460 lung 27.7% | A549/ATCC NSCLC 50.6% | 786-0 renal 53.9%

Cc1ccc(C(=O)N/C(=C2/OCCN2C)[P+](c2ccccc2)(c2ccccc2)c2ccccc2)cc1
inactive: NCI-H23 lung 85.1% | NCI-H226 lung 92.9% | NCI-H322M lung 100% | HOP-62 NSCLC 96.9% | NCI-H460 lung 83.8% | HOP-92 NSCLC 60.3% | NCI-H522 lung 57.8% | A549/ATCC NSCLC 97.8% | 786-0 renal 103% | COLO 205 colon 57.9%

O=C(c1ccc([N+](=O)[O-])c([N+](=O)[O-])c1O)n1[nH]c(=O)c2ccccc2c1=O
inactive: NCI-H23 lung 50.5% | NCI-H226 lung 82.1% | NCI-H322M lung 85.8% | HOP-62 NSCLC 75.5% | NCI-H460 lung 44.8% | HOP-92 NSCLC 78.6% | NCI-H522 lung 54.8% | A549/ATCC NSCLC 77.6% | 786-0 renal 97.7% | COLO 205 colon 124%

Cc1ccc(/C(N)=N/c2sc(-c3ccccc3)nc2-c2ccccc2)cc1
inactive: NCI-H23 lung 83.1% | NCI-H226 lung 94.3% | NCI-H322M lung 90.2% | HOP-62 NSCLC 101% | NCI-H460 lung 76.5% | HOP-92 NSCLC 90.2% | NCI-H522 lung 83% | A549/ATCC NSCLC 80.4% | 786-0 renal 76.7% | COLO 205 colon 91.1%

COC[C@@H](CC(C)C)N=C1NC(=O)/C(=C/c2ccc3ncoc3c2)N1
inactive: NCI-H322M lung 20.4% | HOP-62 NSCLC 14.4% | HOP-92 NSCLC 15.8% | A549/ATCC NSCLC 13.7% | 786-0 renal 22.2%
active: NCI-H23 lung -14.2% | NCI-H226 lung 0.124% | NCI-H460 lung 6.38% | NCI-H522 lung -16.2% | COLO 205 colon -16.1%

CC1CC(c2ccc(N(C)C)cc2)=NN1c1nc(O)c(C2=c3cc(Br)ccc3=NC2=O)s1 (stereo not given)
active: NCI-H23 lung 1.13%
inactive: NCI-H226 lung 77.8% | NCI-H322M lung 112% | HOP-62 NSCLC 92.7% | NCI-H460 lung 63.8% | HOP-92 NSCLC 83.8% | NCI-H522 lung 70.2% | A549/ATCC NSCLC 72.6% | 786-0 renal 94% | COLO 205 colon 99.7%

Cc1ccc(/C=C/C(=O)c2ccc(NC(=O)CSc3nnc(-c4c[nH]c5ccccc45)n3-c3ccccc3)cc2)cc1
inactive: NCI-H23 lung 74.3% | NCI-H226 lung 80.7% | NCI-H322M lung 92.8% | HOP-62 NSCLC 95.8% | NCI-H460 lung 84.6% | HOP-92 NSCLC 92% | NCI-H522 lung 81.7% | A549/ATCC NSCLC 95.9% | 786-0 renal 109% | COLO 205 colon 102%

COc1cccc2nc(Nc3cccc(NC(=O)c4ccc(CN5CCCN(C)CC5)c(C(F)(F)F)c4)c3)ccc12
active: NCI-H23 lung -97.9% | NCI-H226 lung -70.5% | NCI-H322M lung -100% | HOP-62 NSCLC -74.7% | NCI-H460 lung -83.6% | HOP-92 NSCLC -83.5% | NCI-H522 lung -67.5% | A549/ATCC NSCLC -75.6% | 786-0 renal -84.9% | COLO 205 colon -56.9%

O=C(Nc1ccc(OCC(=O)c2ccccc2)cc1)Nc1ccc(Cl)c(C(F)(F)F)c1
inactive: NCI-H23 lung 25.4% | NCI-H322M lung 28% | HOP-62 NSCLC 27.9% | NCI-H460 lung 18.4% | A549/ATCC NSCLC 25.4% | 786-0 renal 21%
active: NCI-H226 lung 8.87% | HOP-92 NSCLC -14.5% | NCI-H522 lung -31.7% | COLO 205 colon -3.64%

CC(C)c1ccc(C(=O)Nc2sc3c(c2C(N)=O)CCC(=O)C3=O)cc1
inactive: NCI-H23 lung 81.3% | NCI-H226 lung 86.6% | NCI-H322M lung 104% | HOP-62 NSCLC 102% | NCI-H460 lung 97.5% | HOP-92 NSCLC 127% | NCI-H522 lung 84% | A549/ATCC NSCLC 99.4% | 786-0 renal 113% | COLO 205 colon 104%

COc1ccccc1[C@H]1C(C(=O)c2ccc(Cl)cc2)C2(N[C@@H]1c1ccccc1)C(=O)Nc1ccc(Cl)cc12 (stereo not given in full)
active: NCI-H23 lung -1.97% | NCI-H226 lung 4.06% | NCI-H460 lung 8.58% | HOP-92 NSCLC 7.15% | NCI-H522 lung -5.89% | 786-0 renal 8.8% | COLO 205 colon -69.7%
inactive: NCI-H322M lung 32.9% | HOP-62 NSCLC 26% | A549/ATCC NSCLC 15.8%

N#Cc1ccc(-c2nn(-c3ccc(C(=O)O)cc3)cc2CNc2cccc(Br)c2)cc1
inactive: NCI-H23 lung 10.6% | NCI-H226 lung 44.4% | NCI-H322M lung 85.5% | HOP-62 NSCLC 42% | NCI-H460 lung 37.8% | HOP-92 NSCLC 56.5% | NCI-H522 lung 73.4% | A549/ATCC NSCLC 55.7% | 786-0 renal 45% | COLO 205 colon 117%

CCCn1c(=O)c2[nH]c(-c3ccc(OCc4nc5ccc(C)cc5[nH]4)cc3)nc2n(CCC)c1=O
active: NCI-H226 lung -55% | HOP-62 NSCLC -17.3% | HOP-92 NSCLC -43.2% | 786-0 renal -75.2%
inactive: NCI-H23 lung 25.3% | NCI-H322M lung 40.3% | NCI-H460 lung 13% | NCI-H522 lung 36.7% | A549/ATCC NSCLC 62.7% | COLO 205 colon 91.3%

CCCn1c(=O)c2[nH]c(-c3ccc(OCc4nc5ccc(C(F)(F)F)cc5[nH]4)cc3)nc2n(CCC)c1=O
inactive: NCI-H23 lung 11.1% | NCI-H226 lung 37.8% | NCI-H322M lung 69.2% | HOP-62 NSCLC 87% | NCI-H460 lung 41.4% | HOP-92 NSCLC 67.7% | NCI-H522 lung 23.6% | A549/ATCC NSCLC 46.7% | 786-0 renal 42.8% | COLO 205 colon 59.3%

COc1cc(-c2nc3cc(Cl)c(Cl)cc3[nH]2)ccc1OCc1nnc(-c2ccc(Br)cc2)o1
active: NCI-H226 lung -46.8% | HOP-62 NSCLC -28.1% | HOP-92 NSCLC -39.6% | NCI-H522 lung 8.01% | 786-0 renal -31%
inactive: NCI-H23 lung 24% | NCI-H322M lung 38.8% | NCI-H460 lung 22.9% | A549/ATCC NSCLC 19.5% | COLO 205 colon 51.4%

Cc1ccc(/C=C/C(=O)c2ccc(S(=O)(=O)NCCNc3nc(Nc4ccc(F)cc4)nc(N(C)C)n3)cc2)cc1
inactive: NCI-H23 lung 36.5% | NCI-H322M lung 48.5% | HOP-62 NSCLC 56.2% | NCI-H522 lung 71.3% | A549/ATCC NSCLC 41.3% | COLO 205 colon 35.4%
active: NCI-H226 lung -1.6% | NCI-H460 lung 0.319% | HOP-92 NSCLC -18.2% | 786-0 renal -32%

C/C(=C\c1ccc(O)cc1O)c1ccc2ccc(O)cc2[o+]1
inactive: NCI-H23 lung 45.8% | NCI-H226 lung 66.2% | NCI-H322M lung 78.1% | HOP-62 NSCLC 54.9% | NCI-H460 lung 56.8% | HOP-92 NSCLC 83.8% | NCI-H522 lung 55% | A549/ATCC NSCLC 91.9% | 786-0 renal 52.9% | COLO 205 colon 116%

O=C(CSc1nnc(-c2c[nH]c3ccccc23)n1-c1ccccc1)c1ccc(Cl)cc1
inactive: NCI-H23 lung 40.8% | NCI-H226 lung 17.6% | NCI-H322M lung 58.7% | HOP-62 NSCLC 47.1% | NCI-H460 lung 60.1% | HOP-92 NSCLC 65% | NCI-H522 lung 67% | A549/ATCC NSCLC 37.5% | 786-0 renal 44.9% | COLO 205 colon 42.6%

CN(C)c1ccc(/C=C/c2nc3ccccc3c(=O)n2CC(=O)Nc2ccccc2)cc1
inactive: NCI-H23 lung 58.8% | NCI-H322M lung 48.6% | HOP-62 NSCLC 37.3% | NCI-H460 lung 16.8% | HOP-92 NSCLC 15.3% | NCI-H522 lung 48.7% | A549/ATCC NSCLC 33.6% | 786-0 renal 20.1% | COLO 205 colon 69.6%
active: NCI-H226 lung -6.92%

CC(=O)Nc1ccc(-n2cnc3cc(-c4ccc(NS(C)(=O)=O)cc4)ccc32)cc1
active: NCI-H226 lung -68.4%
inactive: NCI-H23 lung 61% | NCI-H322M lung 59.1% | HOP-62 NSCLC 75.4% | NCI-H460 lung 33.4% | HOP-92 NSCLC 39.7% | NCI-H522 lung 46.9% | A549/ATCC NSCLC 57% | 786-0 renal 52.3% | COLO 205 colon 63.9%

CN1CCO/C1=C(/NC(=O)c1ccc(Cl)cc1)[P+](c1ccccc1)(c1ccccc1)c1ccccc1
inactive: NCI-H23 lung 84.5% | NCI-H226 lung 89.3% | NCI-H322M lung 96.6% | HOP-62 NSCLC 95% | NCI-H460 lung 94.1% | HOP-92 NSCLC 60.9% | NCI-H522 lung 58.4% | A549/ATCC NSCLC 102% | 786-0 renal 103% | COLO 205 colon 68.9%

N#Cc1c(NC(=O)c2ccc(C(F)(F)F)cc2)sc2c1CCC(O)=C2
inactive: NCI-H23 lung 23.9% | NCI-H226 lung 46.9% | NCI-H322M lung 46.1% | HOP-62 NSCLC 26.3% | NCI-H460 lung 14.6% | HOP-92 NSCLC 38.7% | A549/ATCC NSCLC 34.7% | 786-0 renal 53.3% | COLO 205 colon 60.9%
active: NCI-H522 lung 1.61%

CC(=O)Nc1ccc(-c2cn(-c3cccc(C(=O)Nc4ccc(F)c(C(F)(F)F)c4)c3)nn2)cn1
inactive: NCI-H23 lung 23.6% | NCI-H226 lung 26.4% | NCI-H322M lung 54.3% | HOP-62 NSCLC 87.7% | HOP-92 NSCLC 65.6% | NCI-H522 lung 62.3% | A549/ATCC NSCLC 54.3% | 786-0 renal 79.9% | COLO 205 colon 46%
active: NCI-H460 lung -47.1%

CC(C)CCSc1nc(NC2CC2)c(C#N)c(-c2ccc(C(C)C)cc2)n1
inactive: NCI-H23 lung 101% | NCI-H226 lung 106% | NCI-H322M lung 113% | HOP-62 NSCLC 94.9% | NCI-H460 lung 120% | HOP-92 NSCLC 114% | NCI-H522 lung 90.7% | A549/ATCC NSCLC 106% | 786-0 renal 93.6% | COLO 205 colon 126%

CN(C)c1cccc2c(S(=O)(=O)Nc3cccc(-c4csc(NC(=O)CCCCCN5CCN(c6cc7c(cc6F)C(=O)N(C6CCC(=O)NC6=O)C7=O)CC5)n4)c3)cccc12 (stereo not given)
inactive: NCI-H23 lung 60.2% | NCI-H226 lung 72.7% | NCI-H322M lung 106% | HOP-62 NSCLC 88.5% | NCI-H460 lung 91.4% | HOP-92 NSCLC 56.6% | NCI-H522 lung 85.6% | A549/ATCC NSCLC 90.3% | 786-0 renal 86.1% | COLO 205 colon 104%

COc1cnc2c(c1)C(=O)c1c-2n(CCCNCCO)c(=O)c2cc(OC)c(OC)cc12
active: NCI-H23 lung 3.38% | 786-0 renal -11.9%
inactive: NCI-H226 lung 15.4% | NCI-H322M lung 30.9% | HOP-62 NSCLC 12.1% | NCI-H460 lung 10.2% | HOP-92 NSCLC 54.4% | NCI-H522 lung 15.1% | A549/ATCC NSCLC 43% | COLO 205 colon 15.4%

From PubChem BioAssay (NCI)
